Results filed as inconclusive are left out. A call without a number means that no potency is given here. Calls of active or inactive are those of the source. The call rests on the fitted dose curve; in most records, active means well fitted inhibition curve with a large enough effect; inconclusive means small, poorly fitted or top-dose-only effect; inactive means flat fitted curve, though single readings scatter.
Potency means the concentration at half of the fitted maximal effect.

This test concerns CP335. As to the kind of experiment: qHTS profiling for inhibitors of Plasmodium falciparum proliferation (AID 504749). Further: nearly all actives have a fitted effect of over 60% in size. Particulars: P. falciparum in erythrocytes, SYBR Green DNA, 72 h; series mostly up to 28.7 µM. In short, it runs like this: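 SYBR Green fluorescence of parasite DNA, read after lysis and overnight dark incubation, measured growth over 72 h in erythrocyte culture at 0.3% parasitemia and 2.5% hematocrit. Data normalised to DMSO and 0.29 uM artemisinin, with plate-drift correction.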
Take `S=C=Nc1ccc(N=C=S)cc1`: the Potency result is “inactive”. As to `N=C(N)n1cccn1`, the Potency result is “inactive”. Take `Cc1cccc(C)c1NC(=O)NC1=CCCN1C`: the Potency result is “inactive”. The value for `Cc1cc(-c2ccc(N=Nc3ccc4c(S(=O)(=O)O)cc(S(=O)(=O)O)c(N)c4c3O)c(C)c2)ccc1N=Nc1ccc2c(S(=O)(=O)O)cc(S(=O)(=O)O)c(N)c2c1O` was “inactive”; that for `O=P(O)(O)O` was “inactive”. The value for `CN(CCO)CC(O)Cn1cnc2c1c(=O)n(C)c(=O)n2C` (centres undefined) (tested in a mixture with another compound) was “inactive”; that for `O=C(O)Cc1cc(I)c(Oc2ccc(O)c(I)c2)c(I)c1` was “inactive”; that for `COC1=C(OC)C(=O)C(C/C=C(\C)CC/C=C(\C)CC/C=C(\C)CC/C=C(\C)CC/C=C(\C)CC/C=C(\C)CC/C=C(\C)CC/C=C(\C)CC/C=C(\C)CCC=C(C)C)=C(C)C1=O` was “inactive”. The value for `CN=C1C=CC(=C(c2ccc(N(C)C)cc2)c2ccc(N(C)C)cc2)C=C1` was 301 nM (active); that for `CCOc1ccc(S(=O)(=O)O)c2cccnc12` was “inactive”; that for `FC(F)(F)COCC(F)(F)F` was “inactive”. Regarding `O=C(O)[C@H]1C(=CCO)O[C@H]2CC(=O)N12`, the Potency entry is “inactive”. The same measure for `CC1CC(O)CC(C)(C)C1` (centres undefined): “inactive”. With `Cc1ncc(C[n+]2csc(CCOP(=O)(O)O)c2C)c(N)n1`, the Potency result was “inactive”. The value for `CCCCO` was “inactive”. The same measure for `CCOC(=S)SSC(=S)OCC`: “inactive”; for `N[C@H](CC(=O)O)C(=O)O`: “inactive”. The value for `CCC(C(=O)NC(N)=O)c1ccccc1` (centres undefined) was “inactive”.

As to `CCN(CC)CCOC(=O)c1cccnc1`, the Potency entry is “inactive”. The value for `NC(=S)NS(=O)(=O)c1ccc(N)cc1` was “inactive”; that for `COc1cc2c(cc1OC)[C@@H](Cc1cc(OC)c(OC)c(OC)c1)[N+](C)(CCCOC(=O)CC/C=C/CCC(=O)OCCC[N+]1(C)CCc3cc(OC)c(OC)cc3[C@H]1Cc1cc(OC)c(OC)c(OC)c1)CC2` (some centres undefined) was “inactive”. Take `Cc1ncc(COP(=O)(O)O)c(CN)c1O`: the Potency result was “inactive”. For `C[C@H](N)C(=O)N[C@@H](C)P(=O)(O)O`, the Potency entry is “inactive”. Turning to `CO[C@H]1C[C@@H]2CC[C@@H](C)[C@@](O)(O2)C(=O)C(=O)N2CCCC[C@H]2C(=O)O[C@H]([C@H](C)C[C@@H]2CC[C@@H](OC(=O)C(C)(CO)CO)[C@H](OC)C2)CC(=O)[C@H](C)/C=C(\C)[C@@H](O)[C@@H](OC)C(=O)[C@H](C)C[C@H](C)/C=C/C=C/C=C/1C`, the Potency entry was “inactive”. As for `CC1=C(/C=C/C(C)=C/C=C/C(C)=C/C(=O)Oc2c(C)c(C)c3c(c2C)CC[C@@](C)(CCC[C@H](C)CCC[C@H](C)CCCC(C)C)O3)C(C)(C)CCC1`, the Potency entry was “inactive”. Consider `CCCCCCCCCCCCCC(=O)OCC(COP(=O)([O-])OCC[N+](C)(C)C)OC(=O)CCCCCCCCCCCCC` (centres undefined), for which the Potency entry was “inactive”. The same measure for `CC(C)c1ncc([N+](=O)[O-])n1C`: “inactive”; for `NC(=O)[C@@H]1CCCN1C(=O)[C@H](Cc1cnc[nH]1)NC(=O)[C@@H]1CCC(=O)N1`: “inactive”; for `Cc1ccccn1`: “inactive”. Consider `Nc1nccs1`, for which the Potency result is “inactive”. As for `O=C(NCCNCC(O)COc1ccc(O)cc1)N1CCOCC1` (centres undefined), the Potency entry was “inactive”.

Take `CC(C)CCC[C@@H](C)[C@H]1CC[C@H]2[C@@H]3CC=C4C[C@@H](O)CC[C@]4(C)[C@H]3CC[C@]12C`: the Potency entry was “inactive”. The value for `CS(=O)(=O)OCC(O)C(O)COS(C)(=O)=O` (centres undefined) was “inactive”. Take `NCC[C@H](O)C(=O)N[C@@H]1C[C@H](N)[C@@H](O[C@H]2O[C@H](CN)CC[C@H]2N)[C@H](O)[C@H]1O[C@H]1O[C@H](CO)[C@@H](O)[C@H](N)[C@H]1O`: the Potency entry was “inactive”. For the compound `OCC(O)CO`, the Potency entry is “inactive”.

Regarding `CCOc1ccc(NC(=S)Nc2ccc(OCC)cc2)cc1`, the Potency entry is “inactive”. The value for `CCOC(=O)c1cc(-c2ccccc2)nc2ccc(C)cc12` was “inactive”; that for `OCl` was “inactive”.

`CCc1ncnc2cc(OC)c(OC)cc12`: the Potency result is “inactive”.

The values above are taken from PubChem BioAssay (NCATS).
